High-throughput results as filed in PubChem.
Mot1-301 SUMO: blocks SUMOylation pathway, rescuing yeast Mot1-301 growth. S. cerevisiae Mot1-301 growth rescue, ATP luminescence, 38.5C; percent above DMSO median, 100 means doubled. growth rescue, % at 18.8 µM. 1% of 320,000 active. AID 2716;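 active means every valid replicate shows activation above 250% relative to neutral control wells; inactive means the rest, any valid replicate at or below 250%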;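 further: OY570 slx delta 5 strain wells were the positive control but not used for scaling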
A1 inh: inhibitors of the anti-apoptotic protein A1, read as caspase activation; caspase activation, % (no concentration beside the values); 0.066% of 330,000 active; MEF A1-2A-BIM cells, Caspase-Glo 3/7 luminescence, 3 h; percent of clofoctol response, vehicle zero; AID 2462;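 active means over half of replicate activation scores above 10%, or exactly half above 10 with the replicate mean above 10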
AI-2 QS modul: modulators of Vibrio harveyi AI-2 quorum sensing system; Vibrio harveyi JMH597 AI-2 luminescence/OD600 ratio, 9 h; stronger effect = lower value; strain lacks LuxN and CqsS sensors; 0 = neutral-control median; activity change, % at 7.5 µM; 0.4% of 300,000 active; AID 2094; in the data active means activity change below about -75%, passing the limit was not always enough;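 further: luminescence divided by OD600 gain over 9 h not by final OD600 alone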
aDG glyco act: increases alpha dystroglycan glycosylation. Pro5-aDG cells, alpha-DG glycosylation AlphaScreen (IIH6); 0% Pro5, 100% B10-LARGE cell signal. activation, % at 10 µM. 0.22% of 360,000 active;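 active means activation of at least 8% versus controls, or a plate z-score of at least 8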;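 further: Pro5 are CHO cells carrying HIG-tagged alpha-DG that lacks glycosylation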
ARNT TACC3 PPI: disruptors of human ARNT/TACC3 interaction; Q9Y6A5; AlphaScreen His-ARNT PAS-B/GST-TACC3 binding, luminescence; TACC3 fragment carries E629A point mutation; inhibition, % at 9.99 µM; 0.66% of 390,000 active; AID 623870;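 active means mean inhibition of replicates at least 50% and at least half of replicates each reaching 50%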;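 further: 0% = complete ARNT plus TACC3 wells and 100% = ARNT alone without TACC3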
Yeast Mot1 SUMO: SUMO pathway inhibitors in yeast Mot1-301 growth | 2,300 tested, under 10 active | shares compounds with Mot1-301 SUMO | S. cerevisiae Mot1-301 galactose growth, ATP luminescence, 24 h; -100 = growth of slx-deleted rescue strain | growth activity, percent, % at 42 µM;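 active means Signal drops as the depositor expects, and the fitted half-maximal dose is no more than ten times the top valid tested dose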;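 further: more negative values mean stronger growth rescue toward the control strain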
The depositor's hits bear a star; x = no result given; + = active, no number; [ ] = another dose, or the depositor's remark. Most compounds without a hit are left out; they make up all but 1.8% or so of the library.

SMILES | Mot1-301 SUMO | A1 inh | AI-2 QS modul | aDG glyco act | ARNT TACC3 PPI | Yeast Mot1 SUMO
C[C@@H]1CCCCO[C@H](CN(C)S(C)(=O)=O)[C@H](C)CN([C@@H](C)CO)C(=O)c2cc(NC(=O)Nc3cccc4ccccc34)ccc2O1 | x | x | x | x | 13 | x
CCOc1ccc(C(=O)Nc2ccc(C(F)(F)F)n(C)c2=O)cc1 | + | 0 | -9 | 0 | x | 0
CCC(CC)NC(=O)CO/N=C/c1ccc(Cl)cc1Cl | -17 | 0 | 18 | 0 | -11 | x
Cn1cnnc1-c1cccc(NS(=O)(=O)c2ccc(N3CCCC3=O)cc2)c1 | + | 0 | 5 | 0 | -2 | 1
O=C(COc1ncnc2c(Cl)cc(Cl)cc12)NCCC1=CCCCC1 | 420* | 0 | 4 | 0 | -2 | 0
OCC[C@H]1C[C@H](O)[C@@H](O)[C@@]2(CCc3ccccc3CO2)O1 | -10 | 1 | x | 0 | x | x
O=C(Cn1cnc2ccccc2c1=O)c1ccc(OC(F)F)cc1 | 513* | 1 | -46 | 0 | x | 0
Cc1nc(SCC(=O)O)n[nH]1 | + | 0 | 8 | 0 | 4 | 0
O=C(NCCCN1CCCC1)c1cc2c(Cl)nc3ccccc3c2s1 | 40 | 1 | 9 | 1 | x | x
COc1ccc(/C=N/NC(=O)c2cnccn2)c(OC)c1OC | -5 | 0 | 17 | 0 | -4 | x
CC1CCCC(C)N1C(=O)COC(=O)c1cc([N+](=O)[O-])ccc1N1CCOCC1 (stereo not given) | 2 | 0 | 5 | 0 | -3 | x
COc1ccc(NC2CCCN(C(=O)c3cccs3)C2)cc1 (stereo not given) | -7 | 0 | 27 | 0 | 3 | x
COc1ccc2nc(Cl)c(/C=N/Nc3ccccn3)cc2c1 | 8 | -1 | 31 | 0 | 7 | x
Cc1nc(N/N=C\c2ccc3c(c2)OCO3)sc1C | 497* | 0 | 14 | 0 | 3 | 0
CC(C)C1C(=O)N(Cc2cn(CC3CCCCC3)nn2)CCS(=O)(=O)N1Cc1ccc(-c2ccncc2)cc1 (stereo not given) | x | x | x | 0 | x | x
Cc1cccc(NC(=O)CN2NS(=O)(=O)c3ccccc3C2=O)c1 | 10 | 0 | 12 | 0 | -2 | x
COc1cc2[nH]c(=S)nc(NCc3cccs3)c2cc1OC | -8 | 1 | 49 | 0 | 15 | x
Cc1ccc(C(C[N+](=O)[O-])c2c(C)[nH]n(-c3ccccc3)c2=O)cc1 (stereo not given) | 401* | 4 | 30 | 0 | 51* | -2
CN(C(=O)C1CCCO1)c1nnc(-c2cnccn2)s1 (stereo not given) | 519* | -1 | 11 | 0 | -1 | 0
CCCCC(=O)NC(=S)Nc1cccc(NC(=O)CC)c1 | x | 1 | -31 | 0 | 1 | x
CCNCCNC(=O)c1c(O)c2c([nH]c1=O)CCCC2 | + | 1 | 10 | 0 | 3 | 0
Cc1ccccc1-n1ncc2c([N+](=O)[O-])cc([N+](=O)[O-])cc21 | 421* | 0 | 39 | 3 | 32 | -1
O=C(Cc1cccs1)Nc1cccc([N+](=O)[O-])c1 | 4 | 0 | 1 | 1 | 16 | x
CS(=O)(=O)N1CCc2cc(C(=O)N3CCCCC3)ccc21 | -11 | 1 | 19 | 0 | -5 | x
CNCC(=O)N(CC(C)C)c1c(N)n(CC(C)C)c(=O)[nH]c1=O | 637 | 0 | 12 | 0 | 13 | x
O=C(CN1C(=O)c2ccccc2C1=O)Nc1ccccc1 | 51 | 1 | -60 | 0 | 2 | x
COC(=O)C1C2C=CC3(CN(CCc4ccccc4)C(=O)C13)O2 (stereo not given) | 429* | 0 | 15 | 0 | x | 0[21 µM]
OCC[C@@H]1C[C@H](O)[C@@H](O)[C@]2(CCc3ccccc3CO2)O1 | 751* | 0 | -1 | 0 | -2 | 0
O=C(COC(=O)c1ccccc1SCC(=O)N1CCCC1)NC1CCCCC1 | 792* | -1 | 15 | 0 | -4 | 0
